In all, about 10,000 compounds went through this assay and about 320 (3.2%) were called active. Shown is part of a subset that was picked to be rich in actives. Values without a mark were called inactive. Rule as the data show it: active = CPE inhibition mostly above about 9.1% (no sharp cut-off); inactive = mostly below about 7.2%.

The assay is described as follows: Dengue virus cytopathic effect inhibitors, cell-based, CPE readout, HTS (AID 540333). The following applies: Dengue virus CPE inhibition in host cells, at 20 µM; hits give high values.
`O=C1CSC(=S)N1N=C1CCCCCC1`: the CPE inhibition entry is “inactive”.

Take `Cc1ccc(-c2cc3nc(-c4ccc(Br)cc4)cc(N)n3n2)cc1`: the CPE inhibition is 8.6%.

`Cc1cc(NC(=O)/C=C/c2ccc(Cl)cc2)no1`: the CPE inhibition result is “inactive”.

Consider `O=C(CSc1cccc[n+]1[O-])Nc1cc(S(=O)(=O)N2CCOCC2)ccc1Cl`, for which the CPE inhibition result was “inactive”.

As for `COc1ccc(-c2nn(-c3ccccc3)cc2/C=C(/C#N)C(N)=O)cc1[N+](=O)[O-]`, the CPE inhibition entry is “inactive”.

As to `O=S(=O)(Nc1cccc2c1CCCC2)c1ccc(Cl)cc1`, the CPE inhibition is 21.1% (active).

With `CCC(OCC(O)CN1CCN(CCN2C(=O)c3cccc4cccc(c34)C2=O)CC1)c1ccccc1` (stereo unspecified), the CPE inhibition result was “inactive”.

For `CN(C)c1ccc(-c2nc3ccccn3c2/N=C/c2ccc(Br)cc2)cc1`, the CPE inhibition is 14.2% (active).

Regarding `O=C(Nc1nc(-c2cccs2)cs1)C1=COCCO1`, the CPE inhibition entry was “inactive”.

`CCC(=O)NC(NC(=S)Nc1ccccc1Br)C(Cl)(Cl)Cl` (stereo unspecified): the CPE inhibition is 0.015%.

Take `CCCCN(C)C(=S)Nc1ccc(Oc2ccccc2)cc1`: the CPE inhibition was 3.21%.

For `CC(C)c1nc(C#N)c(N2CCOCC2)o1`, the CPE inhibition result was “inactive”.

`CCOc1cc(/C=C(\C#N)C(N)=O)ccc1OS(=O)(=O)c1ccccc1`: the CPE inhibition is 0.64%.

Turning to `Cc1cnc(C(=O)OCC(=O)Nc2cccc(S(=O)(=O)N3CCCCC3)c2)cn1`, the CPE inhibition entry is “inactive”.

Take `Cc1cccn2c(=O)c(/C=C(\C#N)C(=O)NC3CCS(=O)(=O)C3)c(N3CCC(C(N)=O)CC3)nc12` (stereo unspecified): the CPE inhibition is 0.15%.

As for `CN(C)c1ccc(C(CNS(=O)(=O)c2ccc(F)cc2)c2c[nH]c3ccccc23)cc1` (stereo unspecified), the CPE inhibition was 36.1% (active).

`CC(OC(=O)/C=C/c1ccco1)C(=O)Nc1cccc([N+](=O)[O-])c1` (stereo unspecified): the CPE inhibition was 0.7%.

Consider `O=C(Nc1cc(S(=O)(=O)N2CCCC2)ccc1OCC(F)(F)F)c1ccc(F)cc1`, for which the CPE inhibition entry was “inactive”.

With `CCOc1ccc(Br)cc1CNCCN1CCOCC1`, the CPE inhibition entry is “inactive”.

`Fc1ccc(NC(=S)N2CCCC2)cc1Cl`: the CPE inhibition was 0.335%.

In the case of `Cc1ccc(C(=O)c2cnc3cc4c(cc3c2S(=O)(=O)c2ccccc2)OCCO4)cc1`, the CPE inhibition is 6.29%.

As to `COC(=O)CNC(c1ccccc1)c1cc(Br)ccc1NC(=O)CNC(=O)OCc1ccccc1` (stereo unspecified), the CPE inhibition is 16.5% (active).

For the molecule `COC(=O)C(Oc1ccc2c(-c3ccc(OC)cc3)cc(=O)oc2c1)c1ccccc1` (stereo unspecified), the CPE inhibition was 0.765%.

As to `COc1ccc(NC(=O)CN2C(=O)C(c3ccccc3)=NC23CCCCCC3)cc1OC`, the CPE inhibition is 0.935%.

In the case of `CC(C)Oc1ccc(C(CC(=O)N(C)CCC#N)c2ccc(F)cc2)cc1` (stereo unspecified), the CPE inhibition is 0.65%.

With `CCOC(=O)c1c(C)[nH]c(C(=O)N/N=C\c2ccccc2Cl)c1C`, the CPE inhibition is 3.76%.

As to `Cc1cccc(/C(N)=N/OC(=O)c2ccc3c(c2)OCO3)c1`, the CPE inhibition was 0.195%.

On to `Cc1nn(CCC(N)=O)c2nc(-c3cccs3)cc(C(F)(F)F)c12`, for which the CPE inhibition result is “inactive”.

Regarding `CCOC(=O)c1c(-c2ccc(F)cc2)csc1NC(=O)CCN1C(=O)c2ccccc2C1=O`, the CPE inhibition was 1.4%.

Take `O=C(C[n+]1cc(-c2ccc(Cl)cc2)n2c1CCC2)N1c2ccccc2Sc2ccccc21`: the CPE inhibition is 2.13%.

As for `CCOC(=O)NC(NC(=S)Nc1ccccc1OC)C(Cl)(Cl)Cl` (stereo unspecified), the CPE inhibition was 1.97%.

Take `Cc1ccc(CN2CCc3c(OCc4ccc(F)cc4)cccc3C2=O)cc1`: the CPE inhibition was 23.2% (active).

As to `CCC(C(=O)OCC(=O)Nc1ccccc1-c1ccccc1)c1ccccc1` (stereo unspecified), the CPE inhibition was 4.5%.

As for `O=C(Nc1cc(Cl)ccc1Cl)c1ccc(-c2ccccc2)cc1`, the CPE inhibition entry is “inactive”.

Turning to `O=C(Cn1c(COc2ccccc2)nc2ccccc21)Nc1cc(Cl)ccc1Cl`, the CPE inhibition is 5.49%.

On to `O=C(COc1ccccc1-c1ccccc1)NCCN1C(=O)S/C(=C\c2cccnc2)C1=O`, for which the CPE inhibition was 2.91%.

Consider `COc1ccc(CN2C[C@H](Cc3ccccc3)[C@@H](CC(=O)Nc3ccccc3)C2=O)cc1`, for which the CPE inhibition was 13.5% (active).

In the case of `CCCN1C(=O)/C(=N\OCC(=O)NC23CC4CC(CC(C4)C2)C3)c2ccccc21`, the CPE inhibition was 22.5% (active).

`COCCCNCCCCOc1ccc(Br)cc1C`: the CPE inhibition entry was “inactive”.

As to `Cc1sc(NC(=O)c2ccccc2)c(C(c2ccc(Cl)cc2)N2CCN(CCO)CC2)c1C` (stereo unspecified), the CPE inhibition result was “inactive”.

Take `Cc1cc(C)cc(-n2c(C)cc(/C=C3\C(=N)N4N=C(CC(C)C)SC4=NC3=O)c2C)c1`: the CPE inhibition was 15.1% (active).

As to `COC(=O)c1c(NC(=O)COC(=O)[C@@H](NS(=O)(=O)c2ccccc2)C(C)C)sc2c1CCC2`, the CPE inhibition is 24% (active).

Regarding `CC1C=CCC2C(=O)N(c3ccc(Cl)cc3O)C(=O)C12` (stereo unspecified), the CPE inhibition is 28.6% (active).

On to `COc1ccc(C2C3CCCCC3(O)CCN2C(=O)c2cccs2)cc1` (stereo unspecified), for which the CPE inhibition is 2.42%.

Turning to `Cc1cccc([C@@H]2[C@@H]3C(=O)N(Cc4ccccc4)C(=O)[C@@H]3[C@]3(Cc4ccccc4)C(=O)N(c4ccccc4)C(=O)N23)c1`, the CPE inhibition is 0.915%.

Consider `Cc1nc2ccccc2c(-c2ccccc2)c1CC(=O)O`, for which the CPE inhibition is 0.655%.

For the molecule `O=C(/C=C/c1ccc(Br)cc1)NC(=S)Nc1ccc(S(=O)(=O)Nc2nccs2)cc1`, the CPE inhibition result is “inactive”.

Turning to `Cc1ccccc1NC(=O)CSC1=NCCN1`, the CPE inhibition entry is “inactive”.

Consider `COC(=O)c1c(NC(=O)CN2CCC3(O)CCCCC3C2c2cc(OC)ccc2OC)sc(C)c1C` (stereo unspecified), for which the CPE inhibition was 11.8% (active).

In the case of `COc1cc(CN(C2CCCCC2)S(=O)(=O)c2ccc(S(=O)(=O)N(C)C3CCCCC3)cc2)cc(OC)c1OC`, the CPE inhibition result is “inactive”.

With `CN(C)c1ccc(/C=N/NC(=S)NCc2ccco2)cc1`, the CPE inhibition is 0.335%.

Regarding `CCn1c(COc2ccc(Cl)cc2)nnc1SC1CCc2ccccc2C1=O` (stereo unspecified), the CPE inhibition is 1.03%.

Turning to `Cc1ccc2[nH]c(=O)c(CN(Cc3cccs3)C(=S)NCC3CCCO3)cc2c1` (stereo unspecified), the CPE inhibition is 0.245%.

For `O=C(/C=C/c1ccc(Cl)cc1Cl)NCCSCc1ccccc1`, the CPE inhibition is 0.45%.

With `O=C(COC(=O)/C=C/c1ccc(OC(F)F)cc1)NCc1cccs1`, the CPE inhibition is 0.315%.

For the molecule `COc1ccccc1NC(=O)c1c(Nc2ccccc2F)sc(C(=O)Nc2cccc(Cl)c2)c1N`, the CPE inhibition is 17.3% (active).

In the case of `Cc1cccn2c(=O)c(/C=C(\C#N)C(=O)NCc3ccco3)c(N3CCC(C(N)=O)CC3)nc12`, the CPE inhibition was 0.26%.

Take `COc1cccc(-c2c(-c3cc(OC)cc(OC)c3)n(C)c3ccc(Br)cc23)c1`: the CPE inhibition was 1.34%.

On to `C/C(=N\NC(=S)NCCc1ccccc1)c1ccc(Cl)cc1`, for which the CPE inhibition is 1.61%.

For `O=C(Nc1ccc(N2C(=O)c3cccc4cccc(c34)C2=O)cc1)c1ccc(N2CCCCC2)c([N+](=O)[O-])c1`, the CPE inhibition was 2.95%.

Consider `COc1ccc(CCN=C(N)NS(=O)(=O)c2ccc3ccccc3c2)cc1`, for which the CPE inhibition result was “inactive”.

With `COc1cc(C)c(S(=O)(=O)N2CCN=C2c2ccccc2)cc1C`, the CPE inhibition entry was “inactive”.

Take `CCOC(=O)C(=O)NNc1ccc(C)cc1`: the CPE inhibition entry was “inactive”.

Take `O=C1N(c2cccc(Cl)c2)C(c2ccc(Cl)cc2)N2CCCN12` (stereo unspecified): the CPE inhibition was 4.13%.

For `CCOc1cc(/C=C2\C(=O)N(c3cccc(C(F)(F)F)c3)C(=O)c3ccccc32)ccc1O`, the CPE inhibition was 17.1% (active).

Take `COC(=O)CN1C(=S)N(Cc2ccccc2)C(=O)C1CC(=O)Nc1ccc(OC)cc1` (stereo unspecified): the CPE inhibition result is “inactive”.

Values taken from PubChem BioAssay AID540333 (Southern Research Specialized Biocontainment Screening …, 2011).
